Laboratory results published in PubChem BioAssay.
“And” between values parts separate entries of the source, which are not always exact repeats. Equal entries are not always repeated. The source made the active and inactive calls.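 How the source made its calls, unless noted: active means thallium flux through the channel raised or lowered by more than 3 SD from vehicle-only wells, actives on both sides; inactive means the rest.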

Tests used:
[1] = Wnt pathway potentiators raising nuclear beta-catenin – imaging, WNT3A-conditioned medium, mouse C2C12, NPC library, primary screen (AID 1117326; in the data active means nuclear beta-catenin stimulation mostly above about 4.2%, no sharp cut-off; inactive means mostly below about 10%); details: stronger effect = higher value
[2] = stimulators of insulin release from INS-1E, primary screen, cell-based, 5 mM glucose, NPC library (AID 1117329;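 active means compound raises insulin release from rat beta cells at 5 mM glucose, no numeric limit stated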); details: rat INS-1E insulin secretion, at 10 µM, stronger effect = higher value
[3] = growth inhibition of GSK3B-pretreated HCT116 cells – cell-based, CellTiter-Glo, 0.2 to 20 µM (AID 1117336;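 active means compounds lowering colon cancer cell viability after pretreatment blocking the GSK3B kinase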); details: HCT116 viability after GSK3B inhibitor, at 20 µM, stronger effect = higher value
[4] = inhibition of endothelial tube formation, primary screen, imaging, VEGF stimulated, CD31 staining, tube area, NPC library (AID 1117340;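 active means compound that reduces growth-factor-driven endothelial tube area in a mixed cell culture, no cutoff stated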); details: VEGF-stimulated ADSC/ECFC co-culture, at 10 µM, stronger effect = higher value
[5] = GLP1 release stimulators, primary, NCI-H716, NPC library (AID 1117341;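 active means compound raises GLP1 secretion from the human gut endocrine cells, with no numeric limit stated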); details: NCI-H716 cells, at 10 µM, stronger effect = higher value
[6] = HCT116 colon cancer cell growth inhibition, primary screen, CellTiter-Glo luminescence, NPC library (AID 1117342;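 active means compounds that lower survival of HCT116 colon cancer cells in the luminescence readout, no numeric limit stated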); details: at 20 µM (top of the series)
[7] = reduced SW480 viability measured with CellTiter-Glo, NPC library, primary (AID 1117343;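 active means compounds that lower viability of the colon cancer cells in the luminescence readout, with no numeric limit stated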); details: CellTiter-Glo luminescence; at 20 µM (top of the series)
[8] = NPC library primary testing for decreased DLD-1 cell viability via CellTiter-Glo (AID 1117346;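 active means compounds that lower survival of DLD-1 colon cancer cells in the luminescence readout, no cutoff given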); details: DLD-1 viability, CellTiter-Glo luminescence; at 20 µM (top of the series)
[9] = biological target: 6-phosphogluconate dehydrogenase, decarboxylating (Homo sapiens) (UniProt P52209); experiment: inhibition of human phosphogluconate dehydrogenase – biochemical, recombinant enzyme, NADPH absorbance, primary screen (AID 1159550;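 active means at least 20% inhibition of 6-phosphogluconate dehydrogenase activity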); details: recombinant 6PGD, NADPH absorbance 341 nm; at 10 µM; stronger effect = higher value
[10] = modulation of C. elegans fzo-1 (AID 1259413; call rule not given here;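 further: fzo-1 mutant C. elegans worms in liquid wells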); details: C. elegans fzo-1 modulator screen, mean read-out; stronger effect = higher value
[11] = EMT-state selective cytotoxicity in co-culture – imaging, PC-3E GFP, TEM4-18 mCherry, primary screen (AID 1345086;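 active means compounds killing one labelled cell type while sparing the other, by normalised counts and ratio limits, not self-fluorescent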;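 on all read-outs here: cells exposed to compound for 72 h before imaging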;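 on red/green cell ratio (normalised): normalised mesenchymal count divided by normalised epithelial count so high means epithelial killing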); details: PC-3E GFP / TEM4-18 mCherry co-culture, imaging cell counts, at 1 µM; for red/green cell ratio (normalised): actives lie on both sides, counts scaled to control wells, 1 = unselective
[12] = viability loss with induced miR-34 in A549 – imaging, A549 dox-inducible miR-34, nuclei and caspase counts, primary screen (AID 1347080;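 active means compounds whose cell count with miR-34 switched on is under 0.7 times the count with it off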); details: A549 miR-34 inducible, Hoechst nuclei count, 48 h
[13] = MELAS cybrid and Rieske KO viability enhancers – cell-based, MELAS cybrids, Rieske KO mouse fibroblasts, CellTiter-Glo, primary screen (AID 1508586;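 active means mean z-score across replicates of 1.96 or higher in either the MELAS or the Rieske mutant cell line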;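 further: z relative to plate mean and SD of compound and empty wells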); details: low glucose
[14] = biological target: NAD(+) hydrolase SARM1 (Homo sapiens) (UniProt Q6SZW1); experiment: blocking NAD cleavage by SARM1 SAM-TIR – cell lysate, NAD-Glo luminescence (AID 1508614;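 active means compound whose remaining NAD level is above about 45 nM, limit read from the data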); details: SAM-TIR HEK293T lysate NADase, at 1 µM, stronger effect = higher value
[15] = biological target: Mitogen-activated protein kinase 7 (Homo sapiens) (UniProt Q13164); experiment: Gal4-ERK5 driven luciferase induction – cell-based, HTS, primary screen (AID 1508626;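 active means luciferase signal above three times the same-plate solvent-only control wells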;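 further: luciferase driven by Gal4-ERK5 fusion binding five Gal4 sites before minimal TATA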); details: HeLa Gal4-ERK5 transactivation, 18 h, at 5 µM, stronger effect = higher value
[16] = growth inhibition, single agents and combos, ICB984, cell-based, cisplatin or BGB combos, synergistic combos for chromothripsis tumors (AID 1671451; call rule not given here;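 further: cells exposed for 96 hours before readout; 0% = vehicle DMSO and 100% = killing by high DMSO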); details: ICB984 medulloblastoma cells, drug combinations, stronger effect = higher value
F380Y = experiment: BK channel mutant inhibitors and activators – cell-based, U2OS BacMam, thallium flux, beta subunits, selectivity assay, profiling panel (AID 1259406); details: U2OS BacMam BK variants, at 30 µM;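 further: initial slope of Thallos dye fluorescence rise after thallium is added; log ratio against the mean of 0.3% DMSO vehicle wells on the same plate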
F380Y/beta1 = experiment: as above; details: U2OS BacMam BK variants, at 30 µM
F380Y/beta2Delta = experiment: as above; details: U2OS BacMam BK variants, at 30 µM
[17] = measured here: epithelial PC-3E GFP cell survival
[18] = measured here: mesenchymal TEM4-18 mCherry cell survival
[19] = MELAS cybrid survival, CellTiter-Glo 48 h, stronger effect = higher value
[20] = Rieske KO mouse fibroblast survival, CellTiter-Glo 72 h

Mitogen-activated protein kinase 7 (Homo sapiens), sequence (Q13164 whole entry, looked up, the tested form may be a part): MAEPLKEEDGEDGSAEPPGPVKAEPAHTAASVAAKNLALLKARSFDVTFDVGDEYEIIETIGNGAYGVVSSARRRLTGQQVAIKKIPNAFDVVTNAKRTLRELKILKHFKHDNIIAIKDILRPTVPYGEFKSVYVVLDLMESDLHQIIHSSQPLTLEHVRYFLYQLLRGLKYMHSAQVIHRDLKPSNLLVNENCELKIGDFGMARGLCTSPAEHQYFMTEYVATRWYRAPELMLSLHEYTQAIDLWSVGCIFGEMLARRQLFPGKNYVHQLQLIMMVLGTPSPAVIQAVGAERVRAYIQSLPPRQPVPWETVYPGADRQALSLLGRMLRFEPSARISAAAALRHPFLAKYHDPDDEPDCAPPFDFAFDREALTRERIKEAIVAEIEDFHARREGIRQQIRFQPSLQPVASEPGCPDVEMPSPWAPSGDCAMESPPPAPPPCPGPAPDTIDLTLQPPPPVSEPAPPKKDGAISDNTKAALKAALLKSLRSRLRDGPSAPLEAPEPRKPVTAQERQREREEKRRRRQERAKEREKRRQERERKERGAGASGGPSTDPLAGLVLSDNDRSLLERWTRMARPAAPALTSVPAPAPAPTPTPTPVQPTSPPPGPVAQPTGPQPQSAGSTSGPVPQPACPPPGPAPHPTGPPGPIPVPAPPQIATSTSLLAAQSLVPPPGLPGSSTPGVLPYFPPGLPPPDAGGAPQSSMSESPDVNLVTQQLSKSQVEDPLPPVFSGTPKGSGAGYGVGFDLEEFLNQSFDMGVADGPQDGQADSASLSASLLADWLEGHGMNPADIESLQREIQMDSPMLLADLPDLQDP
6-phosphogluconate dehydrogenase, decarboxylating (Homo sapiens), sequence (P52209 whole entry, looked up): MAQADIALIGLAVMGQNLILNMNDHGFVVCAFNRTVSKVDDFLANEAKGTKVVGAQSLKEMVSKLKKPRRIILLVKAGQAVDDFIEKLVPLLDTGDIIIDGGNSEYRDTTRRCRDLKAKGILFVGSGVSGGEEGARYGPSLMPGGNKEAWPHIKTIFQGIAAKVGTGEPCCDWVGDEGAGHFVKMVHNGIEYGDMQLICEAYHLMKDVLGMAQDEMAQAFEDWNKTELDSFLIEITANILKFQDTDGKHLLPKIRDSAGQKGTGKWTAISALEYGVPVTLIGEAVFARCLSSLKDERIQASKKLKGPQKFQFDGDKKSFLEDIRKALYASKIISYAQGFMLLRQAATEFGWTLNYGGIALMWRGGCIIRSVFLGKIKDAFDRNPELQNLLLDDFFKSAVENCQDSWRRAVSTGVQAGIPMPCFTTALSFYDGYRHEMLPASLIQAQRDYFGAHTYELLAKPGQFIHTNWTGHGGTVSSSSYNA
NAD(+) hydrolase SARM1 (Homo sapiens), sequence (Q6SZW1 whole entry, looked up, the tested form may be a part): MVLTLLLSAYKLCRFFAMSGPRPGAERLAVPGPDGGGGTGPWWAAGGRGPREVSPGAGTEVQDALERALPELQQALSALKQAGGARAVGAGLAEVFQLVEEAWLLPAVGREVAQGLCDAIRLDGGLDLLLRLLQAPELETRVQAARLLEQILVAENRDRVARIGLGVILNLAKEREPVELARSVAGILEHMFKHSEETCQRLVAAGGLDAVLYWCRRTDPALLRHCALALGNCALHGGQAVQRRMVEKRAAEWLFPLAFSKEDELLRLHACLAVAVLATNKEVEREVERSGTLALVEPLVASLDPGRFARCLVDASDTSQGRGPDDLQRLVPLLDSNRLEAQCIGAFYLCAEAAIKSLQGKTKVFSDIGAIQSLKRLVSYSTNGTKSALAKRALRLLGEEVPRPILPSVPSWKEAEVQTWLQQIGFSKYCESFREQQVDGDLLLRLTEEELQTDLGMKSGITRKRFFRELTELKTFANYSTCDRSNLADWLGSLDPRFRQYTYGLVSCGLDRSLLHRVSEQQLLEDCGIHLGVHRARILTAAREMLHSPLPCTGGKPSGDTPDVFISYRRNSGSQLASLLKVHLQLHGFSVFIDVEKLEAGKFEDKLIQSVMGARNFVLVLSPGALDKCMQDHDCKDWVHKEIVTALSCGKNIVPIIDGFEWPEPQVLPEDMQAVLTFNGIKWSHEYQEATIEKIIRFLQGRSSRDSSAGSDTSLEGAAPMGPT

COc1c(N2CCNC(C)C2)c(F)cc2c(=O)c(C(=O)O)cn(C3CC3)c12 (stereo not given)
-15.7% and 18%: inhibition ([16]; cisplatin combo, at 0.05 µM)
-2.69% and -3.52%: inhibition ([16]; measured here: 5 uM single agent, at 5 µM)
-26.5% and -51.5%: inhibition ([16]; cisplatin combo, at 5 µM)
1.74 and 1.47 and 1.16: fold change ([12]; measured here: relative caspase fold change +Dox/-Dox)
10900 and 13100 and 11000: cell count ([12]; measured here: total cells without miR-34 induction)
-12.4% and -7.73%: inhibition ([16]; cisplatin combo, at 0.5 µM)
1.11 and 1.05: normalised cell number [11, 18]
inactive: nuclear beta-catenin stimulation ([1]; at 10 µM) 0.7% | insulin secretion stimulation [2] -1.15% | viability decrease [3] 6.2% | tube area decrease [4] -12.3% | GLP1 secretion stimulation [5] -2.4% | inhibition of viability [6] 25.9% | viability decrease (inhibition) [7] -16.2% | viability decrease (inhibition) [8] -9.8% | inhibition [9] -4.88% | mean signal [10] 254 | red/green cell ratio (normalised) [11] 0.98 and 0.92 | fold change ([12]; stronger effect = lower value, cell number ratio, induced over uninduced) 0.968 and 0.875 | z-score [13, 19] 0.506 and 0.393 | remaining NAD [14] 10 nM | luciferase signal [15] 72 AU | inhibition ([16]; at 0.5 µM) -18.4% and -24.4% | log fold change Tl+ flux (F380Y) -0.00177 | log fold change Tl+ flux (F380Y/beta1) -0.0535 | log fold change Tl+ flux (F380Y/beta2Delta) -0.045
6.38% and 0.318%: inhibition ([16]; BGB IC20 combo, at 0.005 µM)
-0.687 and -0.598: z-score [13, 20]
-11.2% and -13.7%: inhibition ([16]; BGB IC40 combo, at 0.005 µM)
2.5%: nuclear beta-catenin stimulation ([1]; stimulation, at 2 µM)
10600 and 11400 and 9660: cell count ([12]; measured here: total cells with miR-34 induction, stronger effect = lower value)
-11.7% and 20.2%: inhibition ([16]; BGB IC40 combo, at 0.05 µM)
1.12 and 1.14: normalised cell number [11, 17]

CC(C[N+](C)(C)C)OC(N)=O (stereo not given)
1.11: normalised cell number [11, 18]
0.843 and -0.822 and 0.416: z-score [13, 20]
inactive: nuclear beta-catenin stimulation ([1]; at 10 µM) -0.5% | insulin secretion stimulation [2] 0.3% | viability decrease [3] -5.9% | tube area decrease [4] -10% | GLP1 secretion stimulation [5] 0.5% | inhibition of viability [6] -0.4% | viability decrease (inhibition) [7] -11.8% | viability decrease (inhibition) [8] -7.3% | inhibition [9] -9.2% | mean signal [10] 276 | red/green cell ratio (normalised) [11] 0.97 | z-score [13, 19] -0.399 and 0.646 and 0.598 | remaining NAD [14] 10 nM | luciferase signal [15] 56 AU | log fold change Tl+ flux (F380Y) 0.0115 | log fold change Tl+ flux (F380Y/beta1) 0.0306 | log fold change Tl+ flux (F380Y/beta2Delta) -0.0155
1.15: normalised cell number [11, 17]
-1.3%: nuclear beta-catenin stimulation ([1]; stimulation, at 2 µM)

O=C(C1CCCCC1)N1CC(=O)N2CCc3ccccc3C2C1 (stereo not given)
inactive: nuclear beta-catenin stimulation ([1]; at 10 µM) -0.4% | insulin secretion stimulation [2] 2.5% | viability decrease [3] -3.8% | tube area decrease [4] -2.6% | GLP1 secretion stimulation [5] -2.7% | inhibition of viability [6] -11.5% | viability decrease (inhibition) [7] 19.5% | viability decrease (inhibition) [8] -16.7% | inhibition [9] -0.949% | mean signal [10] 236 | red/green cell ratio (normalised) [11] 1.48 | z-score [13, 19] -0.396 and 0.0285 and 0.65 | remaining NAD [14] 10 nM | luciferase signal [15] 32 AU | log fold change Tl+ flux (F380Y) 0.0282 | log fold change Tl+ flux (F380Y/beta1) 0.027 | log fold change Tl+ flux (F380Y/beta2Delta) 0.0335
1.42: normalised cell number [11, 18]
-0.176 and 0.00765 and 0.589: z-score [13, 20]
0.96: normalised cell number [11, 17]
-1.1%: nuclear beta-catenin stimulation ([1]; stimulation, at 2 µM)
